High-throughput results from PubChem BioAssay.
Sampled rows, rich in hits. Any-hit rate of the full collection: about 4.1%.
TWEAK Fn14 block = inhibitors of TWEAK-Fn14 signaling, primary screen, luciferase reporter cells, uHTS; TWEAK-stimulated Fn14 reporter cells, luciferase luminescence, 8 h; actives 2% (n = 360,000); inhibition, % at 10 µM; in the data active = inhibition above about 50%
Peg3 prom inh = Peg3 promoter-driven luciferase inhibitors, primary screen, cell-based, HeLa, luciferase luminescence | inhibition, % at 20 µM | actives 1.7% (n = 360,000) | HeLa PEG-Prom luciferase reporter, overnight | AID 588405, 2011;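 active = inhibition of at least 50% at 20 µM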
TROY signal inh = inhibitors of TROY-driven NF-kB signaling, primary screen, Q293 LMP1-TROYcd cells, NF-kB luciferase, uHTS; AID 1347056, 2019; Q293 LMP1-TROYcd NF-kB luciferase reporter, 4 h; inhibition, % at 10 µM; actives 0.98% (n = 360,000);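 active = compounds whose plate-normalised and pattern-corrected inhibition of the luciferase reporter signal at the single screening dose is 50% or more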
MITF TRPM1 inh = inhibitors of MITF-dependent TRPM1 promoter reporter, primary screen, cell-based, SK-MEL-5, single point, luciferase. SK-MEL-5 TRPM1 promoter luciferase, 24 h. inhibition, % at 12.5 µM. actives 0.83% (n = 330,000). AID 488899, 2010;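 active = mean inhibition across replicates of 60% or more, whatever share of single replicates reaches that level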
Shn3 3UTR inh = reduction of Shn3 3'UTR firefly luciferase signal, primary screen, Schnurri-3 inhibitor project, cell-based, Clone20 osteoblasts, set 2 | inhibition, % at 12.5 µM | AID 588674, 2011 | Clone20 osteoblast Shn3 3'UTR firefly luciferase, 24 h | actives 0.52% (n = 360,000);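 active = mean inhibition of at least 75% with every replicate also reaching 75%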;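 note: 0% = median of neutral control wells and 100% = pilot-screen positive control compound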
EBV LMP1 NFkB = EBV LMP1-driven NF-kappaB luciferase reporter inhibitors, primary screen, cell-based, luminescence, single point | AID 504558, 2011 | inhibition, % at 12.5 µM | actives 0.69% (n = 350,000) | LMP1-induced NF-kappaB luciferase reporter cells; in the data active = inhibition above about 41%;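 note: 0% = neutral control wells and 100% = reference inhibitor control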
Numbers without * were called inactive; . = not tested or not shown.

SMILES | TWEAK Fn14 block | Peg3 prom inh | TROY signal inh | MITF TRPM1 inh | Shn3 3UTR inh | EBV LMP1 NFkB
CN(CCOc1ccc(Cl)cc1)C(=O)c1cccc(S(=O)(=O)N2CCN(Cc3ccccc3)CC2)c1 | 57* | 22 | 39 | . | 91* | 18
CC(C)CCSc1cc(NCCO)c([N+](=O)[O-])c2nonc12 | -3 | 22 | 3 | -6 | -3 | -70
O=C(NCc1cccs1)c1nc2c(nnn2Cc2ccccc2Cl)c(=O)[nH]1 | 96* | 104* | 83* | 76* | 7 | 76*
FC(F)(F)c1cc(-c2ccccc2)nc(N2CCCCCC2)n1 | 8 | 12 | -12 | 3 | -3 | -5
CC(C)(C)c1ccc(-c2nc3cc(N)ccc3o2)cc1 | 69* | -170 | 64* | 13 | 11 | -24
O=C(O)CSCC(=O)N1CCN(c2nc3cc(Cl)ccc3s2)CC1 | 62* | -2 | 5 | -16 | 8 | 1
CCN1CCN(Cc2ccc(NC(=O)c3ccc(C)c(NC(=O)c4cccc(-c5cn[nH]c(=O)c5)c4)c3)cc2C(F)(F)F)CC1 | -188 | 4 | -32 | 19 | 7 | 61*
Cn1nc(-c2ccc(Cl)cc2)c2cc(C(=O)N3CCN(c4ccccc4)CC3)sc21 | -8 | 4 | 10 | 23 | 22 | -7
O=[N+]([O-])c1cccnc1S(=O)(=O)c1ccccc1 | 95* | 82* | 46 | 23 | 98* | -2
C=CC[n+]1c(-c2ccc(OCC)cc2)csc1NNC(=O)Nc1ccccc1 | 3 | 2 | -2 | 0 | 88* | -2
COc1ccc2[nH]c3c(N4CCN(Cc5ccc6c(c5)OCO6)CC4)ncnc3c2c1 | 38 | 55* | 51* | 5 | 60 | 20
CCOC(=O)Cn1c(=O)c(F)cn(Cc2ccc(OC)c([N+](=O)[O-])c2)c1=O | -15 | 8 | -7 | 2 | 22 | -12
CC(=O)N1CCN(c2ccc(S(=O)(=O)NCCN(C(C)C)C(C)C)cc2[N+](=O)[O-])CC1 | -2 | 1 | 7 | -5 | 8 | 3
O=[N+]([O-])/C=C\c1ccc(N2CCCC2)c(F)c1 | 13 | 101* | -1 | 94* | 48 | 11
COc1ccc(/C=N/NC(=O)c2nc(-c3ccccc3)n(-c3ccccc3)n2)cc1 | -14 | -3 | -25 | -12 | -6 | 1
CSc1nnc(C)c(=O)n1COC(=O)/C=C/c1ccc2c(c1)OCO2 | 15 | -11 | -5 | -4 | 28 | -4
CNS(=O)(=O)c1cc(NC(=O)CCNC(=O)c2ccco2)ccc1C | 3 | 10 | 2 | -8 | -5 | 0
CCOC(=O)C1CCCN(c2ccc(NC(=O)c3snc4c(=O)[nH]cnc34)cc2)C1 (stereo unspecified) | -18 | -20 | 2 | -10 | 1 | -2
COc1ccc(N2CCN(CC(O)COc3cc(C)ccc3C)CC2)cc1 (stereo unspecified) | -17 | -1 | 6 | 8 | 9 | 0
Cc1ccc(C)c(Cn2c(O)c(N=NC(=S)Nc3ccccc3F)c3ccccc32)c1 | 3 | 26 | 14 | 21 | 55 | 45*
COc1ccc(CN2CCC(C(=O)NC(C)c3cccc4ccccc34)CC2)cc1 (stereo unspecified) | -2 | -9 | 5 | . | -17 | .
CC(=O)c1ccc(-n2nnnc2SCC(=O)N2CCc3ccccc3C2)cc1 | 11 | 8 | 24 | 0 | 8 | 49*
CC(c1ccccc1)N1C(=O)c2ccc(C(=O)Nc3ccc(Br)cc3C(=O)O)cc2C1=O (stereo unspecified) | 10 | 10 | 64* | -3 | 4 | -1
O=C(CSc1ccc2nnc(-c3ccccn3)n2n1)Nc1cccc(F)c1 | -8 | -6 | -6 | 4 | -4 | -4
Cc1ccccc1NC(=O)CCCNC(=O)c1ccc(Cl)cc1 | 0 | 2 | 0 | 1 | -4 | -2
Cc1cc(C(=O)NC2CC(C)(C)Cc3c2cnn3-c2ccc(F)cc2)no1 (stereo unspecified) | -5 | -45 | -41 | -21 | 4 | 0
O=C(CCNC(=O)c1ccccc1Cl)NCCc1ccc(C(F)(F)F)cc1 | 72* | -6 | 14 | 10 | 9 | 1
